Measured values published in PubChem BioAssay AID602254 (Broad Institute, 2012).
Among all 1,000 compounds or so, fewer than 10 were called active.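 The calls were made as follows: active = fitted half-maximal concentration no higher than twice the top valid tested dose, with signal falling; inconclusive = flat curve with 30 to 70% inhibition, or poor fit; inactive = the rest.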 A selection follows. Results with a measured potency or affinity are listed apart.

biological target: Golgi-associated PDZ and coiled-coil motif-containing protein (Homo sapiens) (UniProt Q9HD26); assay: CAL PDZ domain peptide-binding inhibitors, dose response, biochemical, fluorescence polarization, untagged CAL PDZ, cherry-pick, set 2 (AID 602254); settings: Purified CAL PDZ, TMR peptide fluorescence polarization; series mostly up to 60 µM;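 also: more negative means stronger blocking of peptide binding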

outcome, inactive:
COc1ccc(CC(=O)Nc2ccc(S(=O)(=O)Nc3cc(C)on3)cc2)cc1
COc1ccccc1N1CCN(/N=C/c2ccc(O)cc2O)CC1
O=C(Nc1ccnn1C1CCN(CC2CC=CCC2)CC1)c1ccccc1Cl (centres undefined)
COc1cccc(NC(=O)c2ccc3nsnc3c2)c1
O=C(NCCCN1CCOCC1)c1ccc2c(c1)N(Cc1ccccc1)CCS2
Cc1ccc(NC(=O)COc2ccccc2C(=O)NCCc2ccccc2)cc1
O=C(COC(=O)c1ccc(NC(=O)C2CC=CCC2C(=O)O)cc1)c1ccccc1 (centres undefined)
CCOC(=O)c1c(NC(=O)C2CCCCC2)sc2c1CCN(CC)C2
COc1ccc(CNc2ccc(-c3ccccc3OC)nn2)cc1
CN(C(=O)c1cccc(C(F)(F)F)c1)C1CCCc2ccccc21 (centres undefined)
Cc1n[nH]c(C)c1CCN(C)Cc1cn(C)nc1-c1ccc2c(c1)OCCO2
COc1ccc(NC(=O)CC(CC(=O)O)c2cc(OC)c(OC)c(OC)c2)cc1 (centres undefined)
Cc1ccc(NC(=S)N(CCCN2CCCC2)Cc2cccn2Cc2ccc(Cl)cc2)cc1C
O=C1CN(C(=O)COc2ccc(F)cc2Br)c2ccccc2N1
O=C(C1CC1)N1CCc2cc(S(=O)(=O)N3CCOCC3)ccc21
CS(=O)(=O)c1ccc(C(=O)NC2CCCc3ccccc32)cc1 (centres undefined)
COC(=O)c1ccccc1NC(=S)N1CCN(C2CCCCC2)CC1
Cc1ccccc1NC(=O)c1ccc(NC(=O)C2CCCO2)cc1 (centres undefined)
CC(NC(=S)NC(=O)c1ccccc1Br)c1ccccc1 (centres undefined)
COc1ccc(OC)c(-c2csc(NC(=O)c3ccc4c(c3)OCO4)n2)c1
CCN(Cc1cnn(C)c1)C(=O)C1CCC(=O)N(CCc2ccc(OC)cc2)C1 (centres undefined)
CC(=O)Nc1sc(NC(=O)c2ccc(C)cc2)nc1-c1cccs1
O=C(CNC(=O)c1ccccc1Cl)N/N=C/c1ccc2c(c1)OCO2
O=C(NCCc1ccccc1F)c1ccc2c(c1)OCCO2
CCc1nnc(NS(=O)(=O)c2ccc(N3C(=O)c4ccccc4C3=O)cc2)s1
Cc1cccc(NC(=O)CCNC(=O)c2ccc(Br)cc2)c1
COC(=O)c1cc(S(=O)(=O)NCCN2CCN(c3ccccc3F)CC2)c[nH]1
COc1ccc(CCNS(=O)(=O)c2ccccc2)cc1OC
CCOC(=O)N1CCN(C(=O)c2ccc3c(=O)n(-c4ccc(OC)cc4OC)c(=S)[nH]c3c2)CC1
COc1ccccc1/C=N/NC(=O)c1ccc2c(c1)OCO2
COc1ccccc1C(=O)Nc1cccc2nc(C)ccc12
O=C(Nc1ccc(F)cc1)C1CCCN1S(=O)(=O)c1cccc2nsnc12 (centres undefined)
Cc1ccc(N(C)C(=O)C2CCCN2S(=O)(=O)c2cccc3nsnc23)cc1 (centres undefined)
O=C(Nc1cccc(O)c1)c1ccc(NC(=O)C2CCCO2)cc1 (centres undefined)
CC(=O)Nc1ccc(NC(=O)COC(=O)COc2ccc3ccccc3c2)cc1
COc1ccccc1CNC(=O)COC(=O)CC1CC2CCC1C2 (centres undefined)
Cc1ccc(S(=O)(=O)Nc2c(C)n(C)n(-c3ccccc3)c2=O)cc1
C=CC(=O)NCc1ccc(-c2csnn2)cc1
CC(=O)NC(Cc1ccccc1)C(C)=O (centres undefined)
CCSc1nnc(NC(=O)CN2C(=O)NC3(CCCC3)C2=O)s1
COc1ccc(NC2CCCN(C(=O)c3csc(C(C)C)n3)C2)cc1 (centres undefined)
O=C1OC(CO)CN1Cc1ccccc1 (centres undefined)
O=S1(=O)c2c(F)cccc2OC(COCc2ccccc2)CN1C1CCCC1 (centres undefined)
Cc1ccc(C)c(N(CC(=O)N2CCCC2)S(C)(=O)=O)c1
COc1ccc(NC(=O)n2ncc3c(C)cccc32)cc1
O=C(O)c1c(-c2ccc(Cl)cc2)cn2ccccc12
O=C(NCc1ccncc1)C(=O)N/N=C/c1ccccn1
O=C(COC(=O)COc1ccc(Br)cc1)NCC1CCCO1 (centres undefined)
CCCCN1CC(COCc2ccccc2)Oc2cccc(F)c2S1(=O)=O (centres undefined)
COc1ccccc1C(=O)Nc1ccc2c(c1)nc(CN1CCCCC1)n2C
COC(=O)Cc1ccc(NC(=S)Nc2cccc(C)n2)cc1
O=C(CN1CCC(n2nnc3cc(C(F)(F)F)ccc32)CC1)Nc1ccc2c(c1)OCCO2
CCOC(=O)C(/C=N/c1cc(C)nn1-c1ccccc1)=C(\C)O
CCc1ccc(C(=O)NNC(=O)c2c(CC)noc2C)cc1
COc1ccc(/C=N/N2CCN(Cc3ccc(C)cc3)CC2)cc1Br
Cc1ccc(C(=O)NN2C(=O)c3ccc(S(=O)(=O)c4ccc(C(=O)O)cc4)cc3C2=O)cc1
CC(C)CNC(=O)NC(=O)COC(=O)COc1ccc(Cl)cc1Cl
COc1ccccc1C(=O)Oc1ccccc1C(=O)Nc1ccccc1
O=C(O)Cc1sc(-c2ccc(Cl)cc2)nc1-c1ccccc1
Cc1ccc2nc(NC(=O)COC(=O)c3ccncc3)sc2c1
Cc1noc(C)c1COc1cccc(C(=O)OC(C)C#N)c1 (centres undefined)
COc1ccc(CN2CCNC(=O)C2CC(=O)NC2CCCCCCC2)cc1OC (centres undefined)
CCC(C)(C(=O)NC1CCCCC1)N(C)C(=O)c1ccccn1 (centres undefined)
Cc1cc(CN(C)C(=O)C2CCC(=O)N(CCc3cccc(F)c3)C2)on1 (centres undefined)
Cc1onc(-c2c(Cl)cccc2Cl)c1C(=O)N1CCN(c2ncccn2)CC1
CC(C)c1ccc(S(=O)(=O)N2CCN(C(=O)c3cccc(F)c3)CC2)cc1
Cc1ccc(/C=N/N(C)S(=O)(=O)c2ccc(C)cc2)cc1
CCOc1ccc(NC(=O)CCN2CCN(S(=O)(=O)c3ccc(F)cc3)CC2)cc1
Cc1ccccc1C(=O)c1cccn1CC(=O)NCCC1=CCCCC1
COc1ccccc1NC(=O)C1CCN(C(=O)NCc2ccccc2)CC1
CCSc1ccccc1C(=O)NCCc1ccccc1
COc1ccc(C)cc1NC(=O)Cn1c(=O)oc2ccccc21
O=C(NNC(=O)C1CCC1)c1ccc(Br)cc1
CC1CCN(C(=O)COc2ncnc3ccccc23)CC1
COc1ccc(CCC(=O)Nc2ncc(C)s2)cc1OC
CC(=O)Nc1ccc(NCC(=O)c2ccccc2)cc1
O=C(Oc1ccccc1)N1CCOCC1
CCCN1CCN(S(=O)(=O)c2ccc3c(c2)CCC(=O)N3)CC1
COC(=O)c1c(NC(=O)CN(C)CC(=O)Nc2ccc(C)cc2)sc2c1CCC(C)C2 (centres undefined)
CCOC(=O)Cn1c(=O)oc2cc(S(=O)(=O)N(C)Cc3ccccc3)ccc21
CC(C)Oc1cccc(C(=O)C2CCCN(C(=O)CCn3cnnn3)C2)c1 (centres undefined)
CC1CCC(NC(=O)c2nn(C)c3c2CSc2ccccc2-3)CC1 (centres undefined)
CCOC(=O)c1ccc(S(=O)(=O)NCC(C)(C)N2CCOCC2)cc1
c1ccc(CN2CCCC3(CCCN(Cc4nc(COc5ccccc5)no4)C3)C2)cc1 (centres undefined)
O=C(COc1ccc(Cl)cc1)Nc1cc(NC(=O)COc2ccc(Cl)cc2)cc(C(=O)O)c1
CN(Cc1cnccn1)Cc1nc(Cc2ccccc2F)no1
CCCNC(=O)C1CCC(CNS(=O)(=O)c2ccc3c(c2)CC(C)N3C(C)=O)CC1 (centres undefined)
Fc1ccc(Cn2cc(C(=S)N3CCOCC3)c3ccccc32)cc1
CCC(=O)N1CCc2cc(Br)cc(S(=O)(=O)N3CCCCC3CC)c21 (centres undefined)
CC1CCN(Cc2nnnn2CCCC(=O)NCCc2cnn(C)c2)CC1
Cc1ccc(O)c(-c2cc(-c3cccc(Br)c3)n[nH]2)c1
C=CCc1ccc(OCCCCN2CC(C)OC(C)C2)c(OC)c1 (centres undefined)
Cc1noc(NS(=O)(=O)c2ccc(NC(=O)c3ccc(N(C)C)cc3)cc2)c1C
Cc1ccc(NC(=O)CN(C)C(=O)COc2cccc3ccc(C)nc23)cc1
COc1ccc(-c2[nH]ncc2CNC(C)CCn2cccn2)cc1F (centres undefined)
Cc1ccc(N2CCN(CCCCN3C(=O)C4CCCN4C3=O)CC2)cc1 (centres undefined)
COc1ccc(-c2csc(N3C(=O)CNC3=S)n2)cc1
N#Cc1ccc(NC(=O)NN2CCCCCC2)cc1
CCN1CCCc2cc(CN(CCN3CCOCC3)C(=S)Nc3cccc(C)c3)ccc21
N/N=C(\c1ccccc1)c1cc(Br)ccc1N
COc1ccc(NC(=O)Oc2cc(C)ccc2C(C)C)cc1
OCCCc1cn(Cc2ccccc2)c2ccccc12
O=C(Cn1cccc1C(=O)c1ccccc1)NCc1ccccc1Cl
CC(C)(C)c1cc(C(=O)NNc2cccc(Cl)c2)n(Cc2ccccc2)n1
O=C(NCc1ccc(F)cc1)c1c2c(nc3ccccc13)CCN(Cc1ccccc1)C2
CC(C)CC1NC(=O)N(CC(=O)N(C)C2CCCCC2)C1=O (centres undefined)
N#Cc1c(N)c(C#N)c(-c2ccc(O)cc2)c2c1CCCC2
Cc1cccc(C)c1NC(=S)NC(C)(C)CO
CC(C)(C)OC(=O)n1cc(C(=O)c2ccccc2O)cn1
Cc1cc(Nc2ccccc2Cl)nc(-c2ccccc2O)n1
CN(C)CCCNC(=S)Nc1ccc(Oc2ccccc2)cc1
COC(=O)c1ccc(NC(=S)Nc2cccc(C)n2)cc1
Cc1cc(C)nc(NCC(O)CNc2ccccc2C)n1 (centres undefined)
Cc1ccc(Cl)c(NC(=O)COC(=O)C2CCC2)c1Cl
COC(=O)c1cc2ccsc2n1Cc1cccc(F)c1
O=S(=O)(NC1CCCC1)c1ccc(-n2cnnn2)cc1
COc1ccc(Cl)cc1C(=O)NNC(=O)CNC(=O)c1ccc(C)s1
COc1ccc(CCNS(=O)(=O)c2ccc(-n3cnnn3)c(OC)c2)cc1OC
COc1ccccc1C(=O)NC(CCSC)C(=O)NC1CC1 (centres undefined)
COc1ccc(OCCSc2nnc(C(C)NC(=O)c3ccccc3F)n2C)cc1 (centres undefined)
COc1ccc(NC(=O)Nc2nnc(C(C)(C)C)s2)cc1
CCSc1nnc(NC(=O)CCNC(=O)c2ccccc2Cl)s1
O=C(CNC(=O)CNC(=O)c1ccc(Cl)cc1Cl)NCc1cccc(Cl)c1
O=C(O)CC(CNC(=O)C1CCCN1C(=O)OCc1ccccc1)c1ccccc1 (centres undefined)
CC(=O)c1cc(Cl)ccc1OCC(=O)Nc1cccc(S(=O)(=O)N2CCCC2)c1
O=C(COc1ccc2c(c1)OCO2)Nc1nccs1
COC(=O)c1ccc(CN2C(=O)c3ccccc3S2(=O)=O)cc1
CCc1nnc(NC(=O)c2cc(S(=O)(=O)N3CCCCC3)ccc2C)s1
COC(=O)c1cc(S(=O)(=O)N2CCCC(C)C2)c[nH]1 (centres undefined)
